EBV gp42 inh – Epstein-Barr virus gp42 inhibitors, primary screen, biochemical, uHTS, fluorescence polarization. actives 0.42% (n = 220,000). Fluorescence polarization binding assay, mP read-out. inhibition, % (tested at 21.74 µM). AID 1085, 2008; in the data active = inhibition above about 50%
BCLXL inh – inhibitors of human Bcl-xL, primary screen, biochemical, fluorescence polarization, HTS. Bcl-2-like protein 1 (Homo sapiens), Q07817. GST-Bcl-xL / FITC-Bim BH3 peptide fluorescence polarization. inhibition, % at 10.9 µM. actives 0.7% (n = 320,000). AID 2129, 2009;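 active = inhibition above the mean of all tested compounds plus 3 SD, cutoff set per campaign, cut at about 30% in these data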;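 note: 0% = DMSO wells and 100% = unlabeled Bim-BH3 peptide competitor; inhibitors lower millipolarization by displacing the labeled peptide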
Target sequence (Q07817 whole entry, looked up): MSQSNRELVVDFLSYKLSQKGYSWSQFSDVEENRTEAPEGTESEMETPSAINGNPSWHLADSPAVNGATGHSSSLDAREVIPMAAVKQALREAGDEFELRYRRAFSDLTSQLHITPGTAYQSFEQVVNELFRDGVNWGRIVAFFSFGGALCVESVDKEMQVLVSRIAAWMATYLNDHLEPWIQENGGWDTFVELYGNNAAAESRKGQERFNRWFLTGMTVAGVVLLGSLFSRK
E coli Lon inh – inhibitors of E. coli Lon protease, primary screen, biochemical, fluorescence polarization; P0A9M0; actives 0.42% (n = 360,000); purified E. coli Lon protease; inhibition, % at 7.94 µM; in the data active = inhibition above about 13%, passing the limit was not always enough;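 note: 0% = enzyme with probe and DMSO and 100% = no enzyme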
MEX-5 binding – MEX-5 zinc finger RNA-binding disruptors – biochemical, C. elegans, fluorescence polarization, MLPCN library, primary screen | Zinc finger protein mex-5 (Caenorhabditis elegans), Q9XUB2 | MEX-5/FITC-TCR2 RNA binding; active compounds read low | activity score (negative = inhibition of binding), % at 10 µM | actives 0.38% (n = 300,000) | AID 1832, 2009;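 active = inhibition past about -25% in most replicates, and total fluorescence under double the plate's negative control median, limit read from the data; inconclusive = replicates evenly split on the limit, or fluorescence at least double controls; inactive = too little inhibition in most replicates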;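 note: 0% = DMSO and -100% = 5 µM competing unlabeled TCR2 RNA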
MCL1 BIM primary – inhibitors of MCL1 binding to BIM-BH3, primary screen, biochemical, fluorescence polarization. Induced myeloid leukemia cell differentiation protein Mcl-1 (Homo sapiens), Q07820. GST-MCL1 / FITC-Bim-BH3 fluorescence polarization. inhibition, % at 10.9 µM. actives 0.68% (n = 320,000);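 active = inhibition above the mean inhibition of all tested compounds plus 3 SD, set per campaign, cut at about 40% in these data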;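 note: 0% = DMSO wells and 100% = unlabeled Bim-BH3 peptide control; higher means more loss of mP so more displacement of Bim peptide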
Target sequence (Q07820 whole entry, looked up): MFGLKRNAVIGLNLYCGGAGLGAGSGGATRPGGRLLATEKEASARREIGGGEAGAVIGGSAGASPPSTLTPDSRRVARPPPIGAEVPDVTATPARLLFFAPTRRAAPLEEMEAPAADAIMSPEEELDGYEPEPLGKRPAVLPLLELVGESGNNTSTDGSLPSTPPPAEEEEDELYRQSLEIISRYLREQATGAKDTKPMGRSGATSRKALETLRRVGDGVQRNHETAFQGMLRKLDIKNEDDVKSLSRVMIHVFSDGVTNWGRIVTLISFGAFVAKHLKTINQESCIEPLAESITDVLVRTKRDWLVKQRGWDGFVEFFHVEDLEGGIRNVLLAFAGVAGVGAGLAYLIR
GLD-1 TGE inh – GLD-1/TGE RNA complex disruptors, primary screen, biochemical, fluorescence polarization | Female germline-specific tumor suppressor gld-1 (Caenorhabditis elegans), Q17339 | purified GLD-1 + fluorescein TGE RNA | inhibition, % at 5.96 µM | actives 0.44% (n = 320,000) | AID 2280, 2010;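 active = percent inhibition above a per-plate cutoff, the plate mean of test compounds plus 3 SD, cut at about 30% in these data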;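 note: 0% = DMSO wells with GLD-1 and probe and 100% = wells lacking GLD-1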
E coli Lon conf – E. coli Lon protease inhibitor retest, confirmation, biochemical, fluorescence polarization; AID 602230, 2012; shares compounds with E coli Lon inh; actives 31% (n = 1,400); purified E. coli Lon; inhibition, % at 7.94 µM; in the data active = inhibition above about 16%;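 note: 0% = enzyme with probe and DMSO and 100% = no enzyme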
Numbers without * were called inactive; u = inconclusive; x = not tested or not shown; + = active, no number. A selection: hits, their analogues and other compounds. The true share with any hit is near 1.5%.

SMILES | EBV gp42 inh | BCLXL inh | E coli Lon inh | MEX-5 binding | MCL1 BIM primary | GLD-1 TGE inh | E coli Lon conf
O=[N+]([O-])c1ccc(Oc2cccnc2)nc1 | -15 | -3 | 0 | x | 5 | 0 | x
COC(=O)[C@H](C)NC(=O)Nc1ccccc1F | -11 | 1 | -5 | 0 | 1 | 5 | x
CC(C)[C@H](NC(=O)OCc1ccccc1)C(=O)NC(C=O)Cc1ccccc1 (stereo not given in full) | x | 3 | 55* | x | 3 | 1 | 59*
Cc1ccc(S(=O)(=O)n2cc(-c3ccccc3)c(N)n2)cc1 | -10 | -2 | 15* | x | 1 | 11 | -2
O=C(Nc1cccc(C(=O)N2CCCCC2)c1)c1ccccc1 | x | x | 10 | x | x | x | x
O=C(Nc1ncccc1O)c1cccc(S(=O)(=O)N2CCc3ccccc32)c1 | -10 | 5 | 7 | 0 | 6 | 3 | x
Cc1ccc(S(=O)(=O)NNC(=S)Nc2ccccc2)cc1 | -6 | 2 | 22* | -2 | 9 | -3 | -6
c1ccc2c(Nc3nc(-c4ccncc4)nc4ccccc34)cccc2c1 | -11 | 4 | -1 | 3 | 3 | 4 | x
CCN(CC)C(=O)N1CCN(C(=O)N2CCOCC2)CC1 | -17 | 5 | -6 | -1 | 2 | 2 | x
Nc1c(N(Cc2ccco2)C(=O)COc2ccccc2)c(=O)[nH]c(=O)n1Cc1ccccc1 | x | 7 | -5 | x | 5 | 2 | x
COc1ccc2nc(N3CCC(C)CC3)c(C#N)cc2c1 | 50 | 27 | 15* | -9 | 24 | 21 | 23*
O=C(O)c1csc(-c2ccc(Cl)cc2)n1 | -17 | 5 | 16* | -1 | 2 | 1 | -1
CCCNC(=O)c1ccc2c(=O)c(O)c(-c3cccc(Br)c3)[nH]c2c1 | -11 | 7 | 143* | -84* | 3 | 9 | 135*
O=C(Cc1sc(-c2ccccc2)nc1-c1ccccc1)Nc1ccccc1 | 8 | 3 | 16* | 1 | -5 | 7 | 9
O=C1C2C3c4ccccc4C(c4ccccc43)C2C(=O)N1Cc1ccco1 (stereo not given) | x | 4 | 20* | -1 | 7 | 3 | 4
COc1ccc(C(=O)CSc2ncn[nH]2)cc1OC | -12 | 0 | 21* | 3 | 6 | 4 | -10
CN1CCC[C@@H]1CCNC(=O)c1cccc2c1C(=O)c1ccc(N3CCCC3)cc1S2(=O)=O | x | x | -30 | x | x | 12 | x
O=C(NNC(=S)NC(=O)c1ccccc1[N+](=O)[O-])c1ccccc1[N+](=O)[O-] | -7 | 6 | -2 | -21 | 17 | -2 | x
O=C(CN(C(=O)Cn1nnc(-c2ccc(F)cc2)n1)c1ccc(F)cc1)NC1CCCC1 | x | 3 | 18* | 0 | -3 | 8 | 1
Cc1cccc(NC(=O)NCc2ccc3c(c2)cc(C)n3C)c1 | -12 | 8 | 30* | 0 | 7 | 16 | 13
O=C(CSc1ccccn1)N/N=C/c1c[nH]c2ccccc12 | -3 | 4 | -3 | 3 | -5 | 5 | x
O=C(NCCN1CCOCC1)c1cc(S(=O)(=O)NCCCN2CCCC2=O)ccc1Cl | -9 | 5 | 40* | -2 | 11 | -1 | 10
CCCC(CCC)C(=O)NCCN1CCOCC1 | -2 | 3 | -11 | 0 | 0 | 1 | x
CCOC(=O)C1=C(C)NC2=C(C(=O)C(C(=O)OCC)C(c3ccco3)C2)C1c1ccccn1 (stereo not given) | -7 | 3 | 44* | 1 | 10 | 8 | -1
O=C(NCCCN1CCCC1=O)c1ccc2c(=O)n(Cc3ccco3)c(=S)[nH]c2c1 | -3 | 13 | 18* | -1 | 6 | -6 | 8
SMILES | EBV gp42 inh | BCLXL inh | E coli Lon inh | MEX-5 binding | MCL1 BIM primary | GLD-1 TGE inh | E coli Lon conf
S=c1[nH]nc(-c2ccc3ccccc3n2)n1-c1ccc2ncccc2c1 | 22 | -13 | 20* | 1 | 4 | -5 | 9
CCNC(=S)N=Nc1c(O)[nH]c2ccc(C(C)C)cc12 | 5 | 6 | 23* | -3 | 13 | 13 | 20*
CCCc1ccc2oc(C(=O)NCCc3cnn(C)c3)c(C)c2c1 | x | 4 | 19* | -3 | 3 | 7 | -3
CCn1c(SCC(=O)NCCOC)nc2sc(C)c(C)c2c1=O | -9 | x | x | -1 | x | x | x
Fc1ccc(-c2nnc(-c3ccc(Cl)cc3Cl)o2)cc1 | -21 | -2 | 9 | -2 | -3 | -1 | x
C[C@H]1CN([C@@H](C)CO)C(=O)CCCn2nncc2CO[C@H]1CN(C)C(=O)NC1CCCCC1 | x | x | 13* | x | x | x | -3
CCN1CCN(Cc2ccc(NC(=O)Nc3ccccc3OC)cc2)CC1 | -13 | 3 | -4 | -1 | 6 | 4 | x
Cc1nn(Cc2noc(C(=O)NCc3ccc(F)cc3)n2)c(C)c1Br | -16 | 6 | -3 | -1 | 8 | 10 | x
NC1=Nc2cccc3cccc1c23 | -7 | 25 | 29* | x | 27 | 20 | 17*
C=CCC[C@@H](Cc1ccc(F)cc1)C(=O)OC[C@@H](NC(=O)[C@@H](CC=C)CC(=O)N[C@H](CO)Cc1ccccc1)C(C)(C)C | x | x | -2 | x | x | 3 | x
CCOC(=O)N1CC=C2C(C#N)=C(N)C(C#N)(C#N)[C@H](c3cccs3)C2C1 (stereo not given in full) | -7 | 20 | -1 | -21 | 11 | 4 | x
COC(=O)C1=C(N)N(c2ccc(F)cc2)C2=C(C(=O)CCC2)C1c1ccc2c(c1)OCO2 (stereo not given) | -1 | 7 | -8 | -1 | 7 | 4 | x
CCOc1ccc(-n2cc(-c3ccccc3)c3c(=S)nc[nH]c32)cc1 | x | 9 | -7 | -2 | 10 | -4 | x
COc1ccccc1NC(=O)Nc1nc(CC(=O)NCc2ccccn2)cs1 | x | 8 | -1 | -4 | 10 | 6 | x
COc1ccc(C2C(C(=O)O)c3ccccc3C(=O)N2C)cc1Br (stereo not given) | -1 | 8 | 19* | 1 | 5 | 6 | -458
N#Cc1c(N)nc2c3c(sc(=N)c2c1N)NC(=O)CC3c1c(F)cccc1Cl (stereo not given) | 4 | 18 | -14 | -1 | 18 | 5 | x
O=c1cc(-c2ccccc2Cl)oc2cccc(O)c12 | 8 | 8 | 0 | 1 | 6 | 4 | x
O=C(CCN1C(=O)c2ccccc2C1=O)N1CCN(Cc2ccccc2)CC1 | -6 | 0 | 4 | 0 | 2 | -4 | x

Compound activity as filed in PubChem BioAssay.
